Shiga toxin inh: A qHTS for Small Molecule Inhibitors of Shiga Toxin. inhibition, % at 38.7 µM. 9.2% of 290,000 active. Vero cells, Shiga toxin protein synthesis inhibition reporter. AID 2315, 2010; in the data active means inhibition mostly above about 28%, no sharp cut-off; inactive means mostly below about 43%; further: 0% is about no effect
MARV entry inh: qHTS for inhibitors of binding or entry into cells for Marburg Virus; Marburg virus pseudotyped entry inhibition, cell reporter; Potency, µM (series often up to 37.8 µM), for inactives: at the top dose activity change, negative = inhibition, actives largely listed as inhibitors; 1.8% of 300,000 active; calls by dose curve; tested in HEK293 cells; further: potency means the concentration at half of the fitted maximal effect; on the % scale 0 is the no-effect control and ±100 the full control effect
Lassa entry inh: qHTS for Inhibitors of binding or entry into cells for Lassa Virus; Lassa virus pseudotype entry inhibition, cell reporter; Potency, µM (doses to about 37.9 µM), for inactives: at the top dose activity change, negative = inhibition, hits mostly inhibitors; 1.2% of 300,000 active; AID 540256, 2011; calls by dose curve; tested in HEK293 cells; further: potency means the concentration at half of the fitted maximal effect; on the % scale 0 is the no-effect control and ±100 the full control effect; nearly all actives have a fitted effect of over 50% in size
CHX counter: Cycloheximide Counterscreen for Small Molecule Inhibitors of Shiga Toxin; max response, %; 12% of 300,000 active; AID 2314, 2010; cell reporter, cycloheximide protein synthesis inhibition counterscreen; in the data active means max response mostly above about 13%, no sharp cut-off; inactive means mostly below about 14%; further: read at 38.3 µM for the half of the compounds with a filed dose; 0% is about no effect
The depositor's hits bear a star; ? = inconclusive; . = not tested or not shown; ! = not active in a repeat; [ ] = remark or other dose. A selection: hits, their analogues and other compounds. The true share with any hit is near 12%.

SMILES | Shiga toxin inh | MARV entry inh | Lassa entry inh | CHX counter
COc1cccc(NC(=O)CSc2nnc(Cc3cccn3C)n2-c2ccc(F)cc2)c1 | 29* | 0% | . | 19*
Cc1ccc(-n2nnc(-c3nccs3)n2)cc1 | -17 | . | . | 1
Cn1c(=O)[nH]c(=O)c2c1nc([N+](=O)[O-])n2Cc1ccccc1 | -11 | ? | ? | 2
Cc1ccc(N2C(=O)SC(N(CC(=O)O)c3cccc(C)c3)C2=O)cc1 (stereo not given) | 98* | 5% | 10% | 44*
Cc1csc(NC(=O)c2cc(C)oc2C)n1 | 74* | ? | -1% | 28*
CCOC(=O)C1(Cc2cccc(Cl)c2)CCCN(C(=O)c2cc(C(C)C)nn2C)C1 (stereo not given) | 35 | ? | -8% | 32*
CC(=O)N/N=C(\C)CC(=O)Nc1ccc2c(c1)OCCO2 | 28 | -2%[46.1 µM] | 0%[46.1 µM] | 3
COc1cc(NC(=O)C(C)Oc2ccccc2)c(OC)cc1NC(=O)c1ccccc1 (stereo not given) | -10 | ? | -18% | -1
O=C(Nc1cc(N2CCCCC2)ncn1)c1ccccc1 | 54* | -29%[46.1 µM] | -3% | 29*
O=C(CSc1ccc(-c2ccccn2)nn1)NCc1ccc(F)cc1 | 36 | ? | -4% | 5
O=C(NC(=S)Nc1ccccc1N1CCOCC1)c1ccc(-c2cc(Cl)ccc2Cl)o1 | -10 | 0% | -5% | -5
COc1cc(-c2cc(C(=O)Nc3ccc(O)cc3)c3ccccc3n2)cc(OC)c1OC | -8 | . | . | -2
COCCn1nnnc1C(c1cccs1)N1CCN(c2cc(C)ccc2C)CC1 (stereo not given) | 11 | 16µM*! | ? | -1
Nc1c(-c2ccc(Cl)cc2)nnn1-c1ccccc1 | 98* | ? | 25% | 45*
O=C1C2C3C=CC(C3)C2C(=O)N1CCN1CCN(Cc2ccc([N+](=O)[O-])cc2)CC1 (stereo not given) | -7 | . | . | -1
O=S(=O)(c1ccccc1)c1nc(-c2ccco2)oc1Nc1ccccc1 | 90* | 0% | ? | 25*
CC(C)(C)c1ccc(C(=O)Nc2ccc(F)cc2)s1 | 71* | ? | ? | 40*
CCN(CC)S(=O)(=O)c1ccc2c(c1)N(CC(=O)Nc1ccccc1F)C(=O)C1CCCN21 (stereo not given) | . | 12%[46.1 µM] | 3%[46.1 µM] | .
CC(=O)Nc1ccc(-c2cn3c(n2)SCC3)cc1 | 28 | ? | 9% | 32*
COC(=O)c1ccc(CN2C(=O)[C@@]3(CC(C)=CC[C@@H](C)O3)c3ccccc32)cc1 | . | -29%[14.2 µM] | . | .
O=C(Nc1ccc(NC(=O)C2CCCCC2)nc1)c1cccs1 | 65* | 4%[46.1 µM] | -12% | 35*
COc1ccc(NC(=O)CSc2nnc(-c3nonc3NC(C)=O)n2C)cc1Cl | . | 14%[46.1 µM] | -19%[46.1 µM] | .
CSc1ccc(CNCCCSc2ncccn2)cc1 | 11 | ? | ? | 6
O=C1CCC(C2CCc3cc(O)ccc3C2)C1 (stereo not given) | . | 1% | 9% | .
COc1ccc(C(=O)NC(=S)N2CCN(c3ccccc3OC)CC2)cc1 | -11 | ? | -1%[46.1 µM] | 5
SMILES | Shiga toxin inh | MARV entry inh | Lassa entry inh | CHX counter
COc1cc2oc(=O)cc(-c3ccc(-c4ccc(NC(C)=O)cc4)cc3)c2c(OC)c1OC | 81* | . | . | 53*
O=C1CN(C(=O)/C=C/c2ccc(Cl)cc2Cl)CCN1 | 59* | ? | 2%[46.1 µM] | 34*
O=C(CC1CCCCC1)NCCOc1ccccc1 | 50* | ? | -2% | 9.7*
Cc1ccc(C)n1-c1ccc(C(=O)NN)s1 | 26* | -23%[46.1 µM] | 17% | 26*
CCOC(=O)C1=C(C)N=C2c3ccccc3C(=O)C2C1c1ccc(Cl)cc1 (stereo not given) | -12 | ? | ? | -1
BrC(/C=N/N1CCN(Cc2ccccc2)CC1)=C/c1ccccc1 | 21 | -7%[46.1 µM] | ? | 8
Cc1ccc(N2CC(C(=O)Nc3c4c(nn3C(C)(C)C)CS(=O)(=O)C4)CC2=O)cc1 (stereo not given) | -12 | . | . | -1
COc1ccc(OC)c(N(CC(=O)N2CCOCC2)S(C)(=O)=O)c1 | -16 | ? | -1% | -3
O=S(=O)(c1ccccc1)N1CCN(C(=S)Nc2ccccc2Cl)CC1 | -8 | -21% | -24% | 6
COc1cccc(-c2cc(C(=O)N/N=C/c3ccco3)c3ccccc3n2)c1 | 67* | ? | ? | 26*
Cc1nc2c3cnn(-c4ccc(C)c(C)c4)c3ncn2n1 | 70* | ? | -5% | 29*
COc1ccc(CCNC(=O)CCc2c(C)c3cc4c(C)coc4cc3oc2=O)cc1 | . | ? | 36%[46.1 µM] | .
Cc1oc(-c2ccccc2Cl)nc1CS(=O)(=O)CC(=O)NCc1ccc(F)cc1 | . | -13%[46.1 µM] | 3%[46.1 µM] | .
CC(C)COC(=O)/C(C#N)=C/c1c[nH]c2ccccc12 | 43 | ? | ? | 18*
CCCS(=O)(=O)N1CCc2ccc(NC(=O)c3ccccc3Cl)cc2C1 | . | -20%[46.1 µM] | ? | 10
Cc1cc(C(=O)COc2cccnc2[N+](=O)[O-])c(C)n1Cc1cccs1 | 147* | ? | ? | 43*
